Measurements taken from PubChem BioAssay AID743326 (National Center for Advancing Translational Sciences (NCATS), 2014).
Calls of active or inactive are those of the source. Where a call stands in place of a potency, no number is given. The call rests on the fitted dose curve. Numbered stars: 1 amine (or outer) side, 2 acyl side, 3 side chain; on linkers, the order of the positions; unused ones are H or OH. Bridge positions count the residues as written; N and C are the ends. Square brackets hold non-standard residues; d marks the D form. Peptide text beside a SMILES is read from it. I, II: the chains in the order shown. Actinocin(9to1) = Cc1c2oc3c(C)ccc(C(=O)[*:1])c3nc-2c(C(=O)[*:2])c(N)c1=O; NMeV = CN[CH](C(=O)O)C(C)C; Sar = CNCC(=O)O

Assay: qHTS profiling of Chloroquine Analogs as inhibitors of Plasmodium falciparum (DD2) proliferation
Conditions: Potency: Plasmodium falciparum Dd2 proliferation inhibition; series mostly up to 28.7 µM
Text: Plasmodium falciparum is a virulent malarial parasite that kills 1-2 million people worldwide each year. Transmitted by mosquitoes, the sporozoite form of the parasite enters the blood stream to infect hepatocytes, where they become merozoites that infect red blood cells (erythrocytes). Within erythrocytes, merozoites begin a […] cycle of growth and division, after which the parasite is released to infect new red blood cells. Gametocytes, which form within erythrocytes as well, circulate in the bloodstream and are ingested by the mosquito, thereby completing the life cycle. To profile malarial isolates for differential chemical responses and to identify inhibitors of malarial growth, an assay that measures P. falciparum growth and replication within erythrocytes was employed. This assay uses a DNA binding fluorescent dye (SYBR Green) to detect parasite DNA following cell lysis. Because mature erythrocytes lack DNA, only Plasmodium-derived DNA is detected.
The SYBR Green viability assay was adapted from a method described previously (Plouffe et al., 2008). For screening 3 ul culture medium was dispensed into 1536 well black clear bottom plates (Aurora Biotechnologies) using a Multidrop Combi (Thermo Fisher Scientific Inc.), 23 nL compounds in DMSO were added by a pin tool (Kalypsys), and 5 ul of erythrocytes infected with P. falciparum (0.3% parasitemia, 2.5% hematocrit final concentration) were added. The plates were incubated at 37 C in a humidified incubator in 5% CO2 for 72 h, and 2 ul lysis buffer (20 mM Tris HCl, 10 mM EDTA, 0.16% saponin, 1.6% triton X, 10X SYBR Green I supplied as 10,000X […] by Invitrogen) was added to each well. The plates were mixed for 25 sec with gentle shaking and incubated overnight at room temperature in the dark. The following morning, fluorescence intensity at 485(14) nm excitation and 535(25) nm emission wavelengths was measured on an EnVision (Perkin Elmer) plate reader. Plate reads were normalized relative to the control inhibitor (0.29 uM artemisinin) and vehicle (DMSO) wells present on each plate and then corrected by an algorithm using vehicle-only control plates at the beginning and end of the compound plate stack.

| Compound | Potency |
| --- | --- |
| CN(C)CC/C=C1\c2ccccc2COc2ccccc21 | 1430 nM (active) |
| O=C(C[C@@H]1NCCC[C@@H]1O)Cn1cnc2ccccc2c1=O | inactive |
| CCc1ccc(OCc2ccccc2C(=O)Nc2ccc3nc(C)cc(N)c3c2)cc1 | inactive |
| C[C@H]1[C@@H](OC(=O)CCC(=O)O)O[C@@H]2OC3(C)CC[C@H]4[C@H](C)CC[C@@H]1[C@@]24OO3 | inactive |
| COC(=O)C1C2CC3c4[nH]c5cc(OC)ccc5c4CCN3CC2CC(OC(=O)c2cc(OC)c(OC)c(OC)c2)C1OC (stereo not given) | inactive |
| CN1CC[C@H](CN2c3ccccc3Sc3ccccc32)C1 | inactive |
| COc1cc(NC(C)CCCN)c2ncccc2c1 (stereo not given) | inactive |
| CN1C[C@H](C(=O)N[C@]2(C)O[C@@]3(O)[C@@H]4CCCN4C(=O)[C@H](Cc4ccccc4)N3C2=O)C[C@@H]2c3cccc4[nH]cc(c34)C[C@H]21 | inactive |
| CSc1cccc(NC(=O)CC[C@H]2O[C@@H]3O[C@]4(C)CC[C@H]5[C@H](C)CC[C@@H]([C@@H]2C)[C@@]35OO4)c1 | 26.6 nM (active) |
| C[C@@H]1CCC2[C@@H](C)[C@@H](O)O[C@@H]3O[C@@]4(C)CC[C@@H]1[C@@]23OO4 (stereo not given in full) | inactive |
| COc1cc2c(Nc3ccc(NC(=O)c4ccccc4)cc3)ncnc2cc1OCCCN1CCOCC1 | 749 nM (active) |
| CC(=O)N(O)CCCP(=O)(O)O | inactive |
| C[C@@H]1Cc2c([nH]c3cc(Cl)c(F)cc23)[C@]2(N1)C(=O)Nc1ccc(Cl)cc12 | inactive |
| O=CN(O)CCCP(=O)(O)O | inactive |
| COc1cc(C=CC(=O)CC(=O)C=Cc2ccc(O)c(OC)c2)ccc1O | 5300 nM (active) |
| Clc1ccc(COC(Cn2ccnc2)c2ccc(Cl)cc2Cl)c(Cl)c1 (stereo not given) | inactive |
| C=CCON=C(C[C@H]1O[C@@H]2O[C@]3(C)CC[C@@H]4[C@H](C)CC[C@@H]([C@H]1C)[C@@]24OO3)[C@H]1O[C@@H]2O[C@]3(C)CC[C@H]4[C@H](C)CC[C@@H]([C@@H]1C)[C@@]24OO3 | inactive |
| C[C@@H]1CC[C@H]2[C@@H](C)C(=O)O[C@@H]3OC4(C)CC[C@@H]1C32OO4 (stereo not given in full) | inactive |
| Cn1cncc1[C@@](N)(c1ccc(Cl)cc1)c1ccc2c(c1)c(-c1cccc(Cl)c1)cc(=O)n2C | inactive |
| CC(C)N=C(N)N=C(N)Nc1ccc(Cl)cc1 | inactive |

| Compound | Potency |
| --- | --- |
| Cc1cccc(C)c1OCC(=O)N[C@@H](Cc1ccccc1)[C@@H](O)C[C@H](Cc1ccccc1)NC(=O)[C@H](C(C)C)N1CCCNC1=O | inactive |
| Cc1cccc(C)c1NC(=O)C(C)N (stereo not given) | inactive |
| COc1ccc2nc3cc(Cl)ccc3c(Nc3cc(CN4CCCC4)c(O)c(CN4CCCC4)c3)c2n1 | inactive |
| Cc1c2oc3c(C)ccc(C(=O)NC4C(=O)NC(C(C)C)C(=O)N5CCCC5C(=O)N(C)CC(=O)N(C)C(C(C)C)C(=O)OC4C)c3nc-2c(C(=O)NC2C(=O)NC(C(C)C)C(=O)N3CCCC3C(=O)N(C)CC(=O)N(C)C(C(C)C)C(=O)OC2C)c(N)c1=O (stereo not given) (I: TVP[Sar][NMeV] / II: TVP[Sar][NMeV]; ester I:1-I:C, II:1-II:C; linker I:N-II:N via Actinocin(9to1); configuration not given here) | 2.4 nM (active) |
| C[C@H]1[C@@H](CCC(=O)Nc2ccc(F)cc2)O[C@@H]2O[C@]3(C)CC[C@@H]4[C@H](C)CC[C@@H]1[C@@]24OO3 | inactive |
| OB1OCc2cc(F)ccc21 | inactive |
| C[C@@H]1[C@@H](CC(C[C@H]2O[C@@H]3O[C@]4(C)CC[C@@H]5[C@H](C)CC[C@@H]([C@H]2C)[C@@]35OO4)C(=O)NCc2ccc(F)cc2)O[C@@H]2O[C@]3(C)CC[C@H]4[C@H](C)CC[C@@H]1[C@@]24OO3 (stereo not given in full) | inactive |
| O=C(Nc1ccc(Cl)cc1)Nc1ccc(Cl)c(Cl)c1 | inactive |
| CCc1nc(N)nc(N)c1-c1ccc(Cl)cc1 | inactive |
| COc1cc2c(cc1C(F)(F)F)N(C(=O)Nc1cc(F)cc(-c3cccnc3)c1)CC2 | inactive |
| CCCCCCCCCCOc1cc2c(=O)c(C(=O)OCC)c[nH]c2cc1OCC | inactive |
| CN(C)c1ccc2nc3ccc(=[N+](C)C)cc-3sc2c1 | 6.9 nM (active) |
| O[C@H](c1cc(C(F)(F)F)nc2c(C(F)(F)F)cccc12)[C@H]1CCCCN1 | inactive |
| C/C(=C\c1csc(C)n1)[C@@H]1C[C@@H]2O[C@]2(C)CCC[C@H](C)[C@H](O)[C@@H](C)C(=O)C(C)(C)[C@@H](O)CC(=O)O1 | inactive |
| C[C@@H]1[C@@H](C(=O)C[C@H]2O[C@@H]3O[C@]4(C)CC[C@@H]5[C@H](C)CC[C@@H]([C@H]2C)[C@@]35OO4)O[C@@H]2O[C@]3(C)CC[C@H]4[C@H](C)CC[C@@H]1[C@@]24OO3 | 1.3 nM (active) |
| C[N+]1(C)CCC(=C(c2ccccc2)c2ccccc2)CC1 | inactive |
| C[C@@H]1[C@@H](CC(C[C@H]2O[C@@H]3O[C@]4(C)CC[C@@H]5[C@H](C)CC[C@@H]([C@H]2C)[C@@]35OO4)C[S+](=O)([O-])c2ccc(COC(=O)N(C)C)cc2)O[C@@H]2O[C@]3(C)CC[C@H]4[C@H](C)CC[C@@H]1[C@@]24OO3 (stereo not given in full) | inactive |
| Cc1oncc1C(=O)Nc1ccc(C(F)(F)F)cc1 | inactive |
| CCN(CC)CCOCCOC(=O)C(CC)(CC)c1ccccc1 | inactive |
| CCN(CC)CCOc1ccc2c(=O)c3ccc(Cl)cc3n(CCN(CC)CC)c2c1 | 1330 nM (active) |
